Screen size: about 5,500 compounds; about 2,000 (36%) were called active. Not shown: some 18% with an inconclusive outcome. Cut-off read from the data, not from the text of the source: active = normalized growth mostly below about 0.91 (no sharp cut-off); inconclusive = no clear call, values can overlap the other calls; inactive = mostly above about 0.92. The list shows a part of the results.
Experiment: chemical genetic growth profiling, strain panel (AID 1159580);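 note: tested at 20 µM; growth read once vehicle control cultures reached saturation at 30 °C; 1 = growth at the plate median or of vehicle wells; lower values mean less growth of the strain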
Conditions: S. cerevisiae deletion strains, growth OD

Measured: normalized growth

CN=C(NC#N)NCCSCc1nc(N=C(N)N)cs1
inactive: locus YAL021C, strain ccr4, stronger effect = lower value 0.966 | locus YAL026C, strain drs2, stronger effect = lower value 0.981 | locus YAL030W, strain snc1, stronger effect = lower value 0.998 | locus YBL061C, strain skt5, stronger effect = lower value 0.988 | locus YBR009C, strain hhf1, stronger effect = lower value 0.99 | locus YBR023C, strain chs3, stronger effect = lower value 0.991 | locus YBR171W, strain sec66, stronger effect = lower value 0.975 | locus YBR231C, strain swc5, stronger effect = lower value 0.986 | locus YBR279W, strain paf1, stronger effect = lower value 0.99 | locus YCL011C, strain gbp2, stronger effect = lower value 0.966 | locus YCL016C, strain dcc1, stronger effect = lower value 0.984 | locus YCL061C, strain MRC1, stronger effect = lower value 0.974 | locus YCL069W, strain vba3, stronger effect = lower value 0.978 | locus YCR088W, strain abp1, stronger effect = lower value 0.967 | locus YDL005C, strain med2, stronger effect = lower value 0.986 | locus YDL040C, strain nat1, stronger effect = lower value 0.994 | locus YDR001C, strain nth1, stronger effect = lower value 0.978 | locus YDR069C, strain doa4, stronger effect = lower value 0.988 | locus YDR137W, strain rgp1, stronger effect = lower value 0.977 | locus YDR159W, strain sac3, stronger effect = lower value 0.985 | locus YDR195W, strain ref2 0.957 | locus YDR297W, strain sur2, stronger effect = lower value 0.976 | locus YDR334W, strain swr1, stronger effect = lower value 0.944 | locus YDR335W, strain msn5, stronger effect = lower value 0.974 | locus YDR392W, strain spt3, stronger effect = lower value 0.977 | locus YEL003W, strain gim4, stronger effect = lower value 0.977 | locus YEL037C, strain rad23, stronger effect = lower value 0.937 | locus YEL061C, strain CIN8 (second series), stronger effect = lower value 0.979 | locus YER015W, strain faa2, stronger effect = lower value 0.981 | locus YER016W, strain bim1, stronger effect = lower value 0.99 | locus YER111C, strain swi4, stronger effect = lower value 0.993 | locus YER155C, strain BEM2 (second series), stronger effect = lower value 0.99 | locus YFR010W, strain ubp6, stronger effect = lower value 0.96 | locus YGL167C, strain pmr1, stronger effect = lower value 0.982 | locus YGL173C, strain kem1, stronger effect = lower value 0.983 | locus YGL227W, strain vid30, stronger effect = lower value 0.981 | locus YGL240W, strain doc1, stronger effect = lower value 0.991 | locus YGL253W, strain hxk2, stronger effect = lower value 0.998 | locus YHR013C, strain ard1, stronger effect = lower value 0.97 | locus YHR027C, strain rpn1, stronger effect = lower value 0.984 | locus YHR142W, strain chs7, stronger effect = lower value 0.947 | locus YJL092W, strain hpr5, stronger effect = lower value 0.978 | locus YJL095W, strain BCK1 (second series), stronger effect = lower value 0.984 | locus YJL115W, strain asf1, stronger effect = lower value 0.959 | locus YJL129C, strain trk1, stronger effect = lower value 0.971 | locus YJL154C, strain vps35, stronger effect = lower value 0.979 | locus YJL164C, strain tpk1, stronger effect = lower value 0.989 | locus YJL166W, strain qcr8, stronger effect = lower value 0.987 | locus YJL187C, strain SWE1, stronger effect = lower value 0.985 | locus YKL160W, strain elf1, stronger effect = lower value 0.975 | locus YKR026C, strain gcn3, stronger effect = lower value 0.963 | locus YKR091W, strain srl3, stronger effect = lower value 0.986 | locus YLL001W, strain dnm1, stronger effect = lower value 0.985 | locus YLL026W, stronger effect = lower value 0.98 | locus YLL041C, strain sdh2, stronger effect = lower value 0.973 | locus YLR027C, strain aat2, stronger effect = lower value 0.984 | locus YLR221C, strain rsa3, stronger effect = lower value 0.987 | locus YLR258W, strain gsy2, stronger effect = lower value 0.996 | locus YLR262C, strain YPT6 (second series), stronger effect = lower value 0.984 | locus YLR320W, strain mms22, stronger effect = lower value 0.99 | locus YLR342W, strain FKS1, stronger effect = lower value 0.987 | locus YLR357W, strain rsc2, stronger effect = lower value 0.977 | locus YLR370C, strain arc18, stronger effect = lower value 0.983 | locus YLR384C, strain iki3, stronger effect = lower value 0.991 | locus YML120C, strain ndi1, stronger effect = lower value 0.949 | locus YMR058W, strain fet3, stronger effect = lower value 0.966 | locus YMR125W, strain sto1, stronger effect = lower value 0.992 | locus YMR129W, stronger effect = lower value 0.981 | locus YMR205C, strain PFK2, stronger effect = lower value 0.994 | locus YMR231W, strain pep5, stronger effect = lower value 0.984 | locus YNL071W, strain lat1, stronger effect = lower value 0.977 | locus YNL209W, strain ssb2, stronger effect = lower value 0.982 | locus YNL248C, strain rpa49, stronger effect = lower value 0.94 | locus YNL322C, strain KRE1 (second series), stronger effect = lower value 0.984 | locus YNR049C, strain mso1, stronger effect = lower value 0.982 | locus YOR001W, strain rrp6, stronger effect = lower value 0.975 | locus YOR070C, strain gyp1, stronger effect = lower value 0.999 | locus YOR080W, strain dia2, stronger effect = lower value 0.974 | locus YOR083W, strain WHI5, stronger effect = lower value 0.975 | locus YOR106W, strain vam3, stronger effect = lower value 0.983 | locus YOR265W, strain rbl2, stronger effect = lower value 0.991 | locus YOR270C, strain vph1, stronger effect = lower value 0.983 | locus YOR290C, strain snf2, stronger effect = lower value 1.01 | locus YPL051W, strain arl3, stronger effect = lower value 0.981 | locus YPL078C, strain atp4, stronger effect = lower value 0.976 | locus YPL106C, strain sse1, stronger effect = lower value 0.984 | locus YPL240C, strain hsp82, stronger effect = lower value 0.971

Reference: PubChem BioAssay AID1159580 (chemical genetic matrix, 2015)
